Screening results as filed in PubChem.
This excerpt belongs to a sample that is enriched for hits.
HT1080 IDH1KD tx: toxicity to HT-1080 IDH1 knockdown cells (counter line); AID 686971; 360,000 tested, 2% active; HT-1080 IDH1 knockdown viability, ATP luminescence, 48 h; Potency, µM (top dose mostly 46.1 µM), most hits filed as cytotoxic
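Using the IDH1-knockdown HT-1080 line run in the same batch and compound series as the NT line, viability after 48 h at 37 °C was determined by CellTiter-Glo luminescence and expressed as % activity.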
IL1B secr inh: inhibitors of inflammasome signaling (IL-1 beta secretion). 360,000 tested, 4.7% active. activity change, % at 57.5 µM. AID 743279. THP-1 LPS/ATP IL-1B secretion, AlphaLISA, 16 h; active compounds read low; in the data active = activity change below about -50%; inconclusive = mostly about -30% to -49%
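THP-1 cells pretreated 1 hr with compounds (up to 57.5 uM final), then stimulated with LPS (250 ng/mL final) plus ATP (1.25 mM final); secreted IL-1B measured by AlphaLISA after 16 hr, decreased signal indicating inhibition.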
HT1080-NT tox: kills 2HG-producing HT-1080-NT fibrosarcoma cells. Potency, µM (doses to about 46.1 µM), actives largely listed as cytotoxic. HT-1080-NT fibrosarcoma viability, CellTiter-Glo ATP luminescence, 48 h. 360,000 tested, 1.6% active. AID 686970;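 also: NT is the 2HG producing partner of a matched IDH1 knockdown line; nearly all actives have a fitted effect of over 55% in size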
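HT-1080-NT; 750 cells/well; 5% FBS RPMI; 48 h compound, 37 degrees C; CellTiter-Glo luminescence; curve fitting and curve-class assignment.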
12-LOX inh: blocks human arachidonate 12S-lipoxygenase. P18054. purified 12hLO, xylenol orange hydroperoxide absorbance. Potency, µM (titrated, usually from 108 µM), most hits filed as inhibitors. 580,000 tested, 1.1% active. AID 1671190
Target sequence (P18054 whole entry, looked up): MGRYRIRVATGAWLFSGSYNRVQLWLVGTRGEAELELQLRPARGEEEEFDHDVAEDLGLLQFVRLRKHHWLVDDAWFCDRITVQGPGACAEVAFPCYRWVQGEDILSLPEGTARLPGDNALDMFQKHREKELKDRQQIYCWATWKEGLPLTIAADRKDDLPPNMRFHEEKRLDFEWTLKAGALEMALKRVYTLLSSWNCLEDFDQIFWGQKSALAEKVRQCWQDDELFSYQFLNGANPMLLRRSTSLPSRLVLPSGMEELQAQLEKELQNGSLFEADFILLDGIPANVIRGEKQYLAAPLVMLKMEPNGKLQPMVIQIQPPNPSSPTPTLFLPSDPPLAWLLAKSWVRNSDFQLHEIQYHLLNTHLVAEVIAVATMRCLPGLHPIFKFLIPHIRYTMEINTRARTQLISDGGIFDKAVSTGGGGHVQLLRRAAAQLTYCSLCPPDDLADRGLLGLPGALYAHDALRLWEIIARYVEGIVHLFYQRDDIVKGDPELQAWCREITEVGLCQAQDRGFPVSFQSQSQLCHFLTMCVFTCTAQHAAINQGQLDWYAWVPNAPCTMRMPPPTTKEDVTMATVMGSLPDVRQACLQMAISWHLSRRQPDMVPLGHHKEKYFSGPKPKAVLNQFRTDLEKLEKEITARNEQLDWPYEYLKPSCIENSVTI
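Purified human 12hLO at 150 nM in 25 mM Hepes, 0.01% Triton X-100, pH 7.0, preincubated 15 min at room temperature with compound. Reaction started with 40 uM arachidonic acid, 30 min at room temperature. Hydroperoxide measured by Fe-xylenol orange, 573/405 nm absorbance ratio.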
DT40 TDP1 no CPT: qHTS for Inhibitors of human tyrosyl-DNA phosphodiesterase 1 (TDP1): qHTS in cells in absence of CPT; Potency, µM (highest dose often 46.2 µM), usual class: inhibitors; 420,000 tested, 15% active; AID 686978, 2013; DT40 Tdp1-/- hTDP1 cells, no CPT, ATP luminescence, 48 h; also: nearly all actives have a fitted effect of over 55% in size
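Compound effects on proliferation are scored in DT40 Tdp1-/-;hTDP1 cells in the absence of CPT. ATP levels (CellTiter-Glo luminescence) are recorded after a ≥48 hr, 37 °C incubation.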
DT40 TDP1 CPT: growth inhibition of DT40 Tdp1-/-;hTDP1 cells with camptothecin (screen for TDP1 inhibitors) | chicken DT40 Tdp1-/-;hTDP1 cells + 20 nM CPT, ATP luminescence, 48 h | Potency, µM (series often up to 46.2 µM), usual class: inhibitors | 420,000 tested, 12% active | AID 686979; also: nearly all actives have a fitted effect of over 55% in size
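Chicken DT40 Tdp1-/- cells complemented with human TDP1, 400 cells/well, exposed to compounds plus 20 nM camptothecin for at least 48 h at 37 C; viability read as ATP content by CellTiter-Glo luminescence.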
Numbers stand for hits; - = inactive; ? = inconclusive; . = no result shown; [ ] = remark or other dose. Unless noted, calls follow the shape of the dose curve; as a rule, active = well fitted curve in the direction sought with a large enough effect; inconclusive = small, poorly fitted or top-dose-only effect, or another doubt; inactive = no such curve, though single readings can be large; an effect the other way counts as inactive or inconclusive.

SMILES	HT1080 IDH1KD tx	IL1B secr inh	HT1080-NT tox	12-LOX inh	DT40 TDP1 no CPT	DT40 TDP1 CPT
O=C(CN1C2CCCC1CC(NC(=O)c1ccco1)C2)Nc1ccccc1C(F)(F)F (stereo not given)	-	-	-	-	23.1µM	23.1µM
COC1CN(C2CCN(C(=O)NC(C)C)CC2)C12CCOCC2 (stereo not given)	.	.	.	-	.	.
Cc1cccc(NC(=O)c2cc(S(=O)(=O)N3CCCCC3)ccc2Cl)n1	-	-	-	-	?	-
CC(C)(C)C(=O)Oc1ccc2c(-c3cc4ccccc4oc3=O)cc(=O)oc2c1	.	.	.	-	.	.
CCOC(=O)C1CCN(c2ncnc3c(C)csc23)CC1	-	-	-	-	13µM	?
Cc1cc(C)n(-c2nc(NC(C)(C)C)nc(NC(C)(C)C)n2)n1	-	-	-	-	1.84µM	2.06µM
Fc1ccc(COc2ccccc2CNCc2ccncc2)cc1	-	-	-	-	26µM	?
COc1ccc(-c2ccccc2-c2noc3ccccc23)cc1	.	.	.	-	.	.
CC1(Oc2ccc(CC#N)cc2)CCN(Cc2ccccc2OC(F)F)C1 (stereo not given)	-	-	-	-	-	-
O=C(Nc1cccc(C(F)(F)F)c1)C1Cc2c(-c3ccc(Cl)cc3)ccnc2O1 (stereo not given)	?	-	?	?	?	?
CC(C)c1ccc(CNc2ccc([N+](=O)[O-])cn2)cc1	?	?	?	-	?	-
CC(C)(C)[C@H]1CCC(=O)N([C@H](CC#N)Cc2ccccc2)CC1	-	-	-	-	18µM	?
Clc1ccc(OCCOCCN2CCc3ccccc3C2)c(Cl)c1	23µM	-82	23µM	?	23µM	?
CCCCNC(=O)c1cnn2c(C)c(Cc3c(F)cccc3Cl)c(C)nc12	.	.	.	-	3.66µM	7.31µM
O=C(CC1C[C@H](C(=O)N2CCOCC2)[C@@]2(CCC3CCCC3)c3[nH]c4ccccc4c3CCN2C1=O)NCCCn1ccnc1 (stereo not given in full)	-	-	-	-	?	?
CCOC(=O)C1C(=O)Oc2ccc3ccccc3c2C1C1CCOC1=O (stereo not given)	-	-	-	-	15µM	?
CCCCCCCCCC[n+]1cccc2cc(Cl)ccc21	.	.	.	.	1.26µM	1.26µM
Cn1c(SCC(=O)N/N=C/C=C/c2ccccc2[N+](=O)[O-])nc2ccccc21	-	-	-	-	-	-
O=C(NC1CCN(Cc2ccccc2)CC1)c1cccc(S(=O)(=O)Nc2ccc(Br)cc2)c1	-	?	-	?	?	20.6µM
CCN(CC)S(=O)(=O)c1ccc(N2CCOCC2)c(NC(=O)CCOc2ccccc2)c1	-	-	-	-	14.6µM	?
CCCSc1nnc(-c2c[nH]c3ccccc23)n1CC	-	-	-	-	?	14.6µM
COc1ccc(C(=O)N2CCC(C(=O)N(C)Cc3ccc(C)cc3C)CC2)c2ccccc12	.	.	.	-	.	.
COc1ccc(Nc2cc3[nH]c(-c4ccc(C(=O)N(C)C)cc4)cc3cn2)c(OC)c1	.	.	.	-	.	.
Cc1cc(NC(=O)C2CCCCC2)n(-c2nc3ccccc3[nH]2)n1	?	-	?	-	16µM	23µM
CC(C)c1ccc(CNC(=O)c2ccc3c(c2)N(C)C2CCCCN2C3=O)cc1 (stereo not given)	.	.	.	-	.	.
SMILES	HT1080 IDH1KD tx	IL1B secr inh	HT1080-NT tox	12-LOX inh	DT40 TDP1 no CPT	DT40 TDP1 CPT
O=C1CCCCC(C(=O)NCCc2c[nH]c3ccccc23)N1 (stereo not given)	.	.	.	-	.	.
CCOC(=O)C1=C(C)N(c2ccc(OCC)cc2)C(=O)/C1=C\c1ccco1	?	-	-	?	?	?
C=Cc1ccc(Cn2c(=O)n(C)c(=O)c3sccc32)cc1	?	-	-	-	?	3.7µM
Fc1ccc(-c2ccc3c(n2)CCCN3Cc2ccccc2C(F)(F)F)cc1	.	.	.	-	.	.
Cc1noc(C)c1-c1ccc(C(=O)NCc2cccs2)c2occc12	-	-	-	-	?	?
COc1ccccc1C1CN(Cc2cccc(O)c2)Cc2ccccc2O1 (stereo not given)	.	.	.	?	16.4µM	-[9.04 µM]
O=C(CCC1CCCN(C(=O)C2=CCCC2)C1)N1CCN(c2ccccn2)CC1 (stereo not given)	-	-	-	-	23µM	-
O=C(O)c1cnn(-c2ccccc2)c1-n1cccc1	-	-	-	-	-	-
Cc1cccc(-c2nc(CN3CCCC(C(=O)N4CCN(c5cc(Cl)ccc5C)CC4)C3)c(C)o2)c1 (stereo not given)	.	.	.	?	21µM	16µM
Oc1ccc(CN2CCCc3ccccc32)c2cccnc12	?	-	-	.	4.6µM	3.7µM
CCN(CC(=O)Nc1cc(Cl)ccc1C)C(=O)C1CCN(c2ncnc3sc(C)c(C)c23)CC1	?	-	?	-	6.5µM	18µM
COc1cc(CNc2ncnc3c2ncn3[C@H]2CN(Cc3ccc(F)cc3)C[C@@H](CO)O2)cc(OC)c1OC	-	-	-	-	?	21µM
C=C(C)CCC1(C)NC(=O)N(c2ccccc2)N1 (stereo not given)	15µM	.	9.2µM	?	-	-
COc1cccc(C(=O)N2CCC(Oc3ccccc3-c3nc(C4CCOCC4)no3)C2)c1 (stereo not given)	.	.	.	-	.	.
Cc1cc(NCCc2cnccn2)nc(-c2ccccc2O)n1	.	.	.	-	.	.
CC(C)c1ccc(NC(=O)c2ccc(F)c(S(=O)(=O)N3CCN(c4ccccc4F)CC3)c2)cc1	.	.	.	-	?	-
COc1ccc(CCn2c(C(C)C)nc3c(c(=O)c4ccccc4n3C)c2=O)cc1	?	-	-	.	11.6µM	16.4µM
Cc1cc(Cl)c(S(=O)(=O)N2CCN(c3ccccn3)CC2)cc1OCC(=O)NC1CCCCC1	-	?	?	-	21µM	?
COc1ccc(CN2CCCN(CC(=O)Nc3cc(C)ccc3C)S2(=O)=O)cc1	.	.	.	-	21µM	21µM
CCOC(=O)c1c(NC(=O)CN2CCN(C)CC2)sc(C(=O)Nc2ccccc2)c1C	23µM	-162	?	-	?	?
CC(C)C(=O)NCCc1nc2ccccc2n1CCOc1ccccc1	-	-	-	-	?	-
CCCc1noc(-c2ccc(NCc3ccc(C)cc3)c([N+](=O)[O-])c2)n1	.	.	.	-	-	?
CCNC(=S)N1CCN(c2nc(-c3ccc(F)cc3)cs2)CC1	-	-	?	?	?	?
CN1/C(=C\C(=S)NC(=O)c2cccc(Br)c2)C(C)(C)c2ccccc21	?	-	-	?	5.2µM	9.2µM
